Data reported in PubChem BioAssay (NCATS).
Where “and” joins values, the source holds several entries; their conditions need not be identical. Identical values can stand only once. Records with an inconclusive call do not appear. Calls of active or inactive are those of the source. Unless noted, the call rests on the fitted dose curve; in most records, active means well fitted curve in the direction sought with a large enough effect; inconclusive means small, poorly fitted or top-dose-only effect, or another doubt; inactive means no such curve, though single readings can be large; an effect the other way counts as inactive or inconclusive.

Assays:
[1] = molecular target: Luciferin 4-monooxygenase (Photinus pyralis) (UniProt P08659); assay: Biochemical firefly luciferase enzyme assay for NPC (AID 624030);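 further: purified P. pyralis luciferase at 10 nM with luciferin and ATP substrate; nearly all actives have a fitted effect of over 70% in size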
Chain of Luciferin 4-monooxygenase (Photinus pyralis) (P08659 whole entry, looked up): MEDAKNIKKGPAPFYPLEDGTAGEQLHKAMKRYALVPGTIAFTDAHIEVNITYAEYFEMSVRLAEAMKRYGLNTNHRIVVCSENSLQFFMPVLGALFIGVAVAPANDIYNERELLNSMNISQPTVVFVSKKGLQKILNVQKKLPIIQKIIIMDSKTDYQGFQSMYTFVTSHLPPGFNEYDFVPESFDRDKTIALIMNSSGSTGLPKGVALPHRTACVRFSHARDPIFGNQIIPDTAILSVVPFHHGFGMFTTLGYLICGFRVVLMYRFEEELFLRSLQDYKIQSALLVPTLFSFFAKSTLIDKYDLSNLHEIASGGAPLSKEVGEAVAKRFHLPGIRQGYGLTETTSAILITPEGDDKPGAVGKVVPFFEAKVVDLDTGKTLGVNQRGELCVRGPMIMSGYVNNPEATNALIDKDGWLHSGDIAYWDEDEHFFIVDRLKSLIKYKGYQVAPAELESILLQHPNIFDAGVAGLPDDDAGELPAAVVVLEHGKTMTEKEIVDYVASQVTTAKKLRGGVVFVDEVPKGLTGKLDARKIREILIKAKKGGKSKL
In short: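 Counter-screen for direct inhibition of the luciferase enzyme by approved-drug library compounds, run at 10 nM enzyme in 50 mM Tris acetate (final). Luminescence was read within 5 min of enzyme-buffer addition and normalized to PTC124 versus DMSO (0%).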

[2] = molecular target: Glutaminase kidney isoform, mitochondrial (Homo sapiens) (UniProt O94925); assay: qHTS for Inhibitors of Glutaminase (GLS): LOPAC Validation (AID 624146);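 further: glutamate product detected by oxidase and peroxidase coupled Amplex red fluorescence gain; nearly all actives have a fitted effect of over 60% in size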
Chain of Glutaminase kidney isoform, mitochondrial (Homo sapiens) (O94925 whole entry, looked up, canonical isoform): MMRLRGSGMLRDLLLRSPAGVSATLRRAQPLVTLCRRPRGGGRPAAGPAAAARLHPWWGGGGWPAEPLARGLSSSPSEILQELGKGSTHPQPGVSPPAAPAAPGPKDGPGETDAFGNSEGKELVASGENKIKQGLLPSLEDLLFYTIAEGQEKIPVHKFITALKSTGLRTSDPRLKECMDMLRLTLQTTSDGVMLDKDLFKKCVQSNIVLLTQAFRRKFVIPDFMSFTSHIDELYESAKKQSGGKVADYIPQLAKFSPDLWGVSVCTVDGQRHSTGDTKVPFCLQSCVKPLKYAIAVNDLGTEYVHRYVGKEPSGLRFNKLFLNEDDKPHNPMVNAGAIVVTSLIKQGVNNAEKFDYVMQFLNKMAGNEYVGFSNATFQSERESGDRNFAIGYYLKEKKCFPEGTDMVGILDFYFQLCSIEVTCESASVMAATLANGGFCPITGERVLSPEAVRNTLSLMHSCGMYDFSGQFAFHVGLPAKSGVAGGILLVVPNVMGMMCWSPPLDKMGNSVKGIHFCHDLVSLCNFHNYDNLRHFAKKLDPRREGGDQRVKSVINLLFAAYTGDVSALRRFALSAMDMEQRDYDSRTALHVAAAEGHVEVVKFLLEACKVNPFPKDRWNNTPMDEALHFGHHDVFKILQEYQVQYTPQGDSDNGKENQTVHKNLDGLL
In short: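 hKGA in 45 mM KH2PO4 (pH 8.2), 0.02% Tween-20 with compound, then 1mM L-Glutamine (stock as added) plus glutamate oxidase/HRP/Amplex red coupling mix. Fluorescence read initially and after 30 min at RT; signal change reflects glutamate formation.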

[3] = qHTS of Trypanosoma Brucei Inhibitors: LOPAC Validation (AID 624147)
In short: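 Glycolytic pyruvate kinase of T. brucei was incubated with substrate, test compound and 130 uM ADP for 45 minutes at room temperature. Luminescent Kinase-Glo Plus signal was measured after 10 minutes.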

[4] = molecular target: Glucagon-like peptide 1 receptor (Homo sapiens) (UniProt P43220); assay: qHTS of GLP-1 Receptor Agonists: LOPAC Validation (AID 624148);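 further: higher luminescence signal means agonism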
Chain of Glucagon-like peptide 1 receptor (Homo sapiens) (P43220 whole entry, looked up): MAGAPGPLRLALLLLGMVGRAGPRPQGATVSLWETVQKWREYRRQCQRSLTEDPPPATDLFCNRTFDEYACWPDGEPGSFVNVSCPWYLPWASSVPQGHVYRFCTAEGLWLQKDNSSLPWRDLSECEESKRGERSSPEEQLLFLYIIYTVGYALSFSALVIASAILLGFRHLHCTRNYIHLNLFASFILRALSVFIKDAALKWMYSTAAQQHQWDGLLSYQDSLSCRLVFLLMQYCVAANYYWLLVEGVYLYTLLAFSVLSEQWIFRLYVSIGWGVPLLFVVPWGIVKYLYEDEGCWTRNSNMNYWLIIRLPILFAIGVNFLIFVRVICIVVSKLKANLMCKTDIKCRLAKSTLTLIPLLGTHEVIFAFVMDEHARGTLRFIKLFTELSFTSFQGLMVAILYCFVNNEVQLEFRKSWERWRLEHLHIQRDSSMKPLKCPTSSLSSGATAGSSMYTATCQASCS
In short: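 HEK293 cells stably co-expressing a cAMP-responsive luciferase reporter and a hypersensitive GLP-1R were plated 12 h at 37 °C and exposed to compounds for 4-6 hr at 37 °C, 5% CO2. Luminescence was read 12 min after adding detection reagent.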

[5] = qHTS of Nrf2 Activators: LOPAC Validation (AID 624149)
In short: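 Luminescence read-out of ARE-luciferase activation: AREc32_Fluc cells treated with compounds for 24 hr at 37 deg C, then lysed with Steady-Glo for 30 min at room temperature before reading.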

[6] = HTS Assay for Allosteric Antagonists of the Human D2 Dopamine Receptor: Hit Validation in HTRF (AID 624455);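 further: stable D1 dopamine receptor cell line scored for blocking the D1 response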
In short: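 First, antagonism was screened by calcium flux in a force-coupled, inducible Hek293 Trex D2 line challenged with EC80 dopamine. Hits then went into an HTRF assay in cells stably expressing D1, testing inhibition of the D1 response.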

[7] = molecular target: Voltage-gated inwardly rectifying potassium channel KCNH2 (Homo sapiens) (UniProt Q12809); assay: qHTS Assay for Small Molecule Inhibitors of the Human hERG Channel Activity (AID 588834);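 further: lower thallium flux fluorescence means stronger hERG block; nearly all actives have a fitted effect of over 50% in size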; further: potency means the concentration at half of the fitted maximal effect
Chain of Voltage-gated inwardly rectifying potassium channel KCNH2 (Homo sapiens) (Q12809 whole entry, looked up): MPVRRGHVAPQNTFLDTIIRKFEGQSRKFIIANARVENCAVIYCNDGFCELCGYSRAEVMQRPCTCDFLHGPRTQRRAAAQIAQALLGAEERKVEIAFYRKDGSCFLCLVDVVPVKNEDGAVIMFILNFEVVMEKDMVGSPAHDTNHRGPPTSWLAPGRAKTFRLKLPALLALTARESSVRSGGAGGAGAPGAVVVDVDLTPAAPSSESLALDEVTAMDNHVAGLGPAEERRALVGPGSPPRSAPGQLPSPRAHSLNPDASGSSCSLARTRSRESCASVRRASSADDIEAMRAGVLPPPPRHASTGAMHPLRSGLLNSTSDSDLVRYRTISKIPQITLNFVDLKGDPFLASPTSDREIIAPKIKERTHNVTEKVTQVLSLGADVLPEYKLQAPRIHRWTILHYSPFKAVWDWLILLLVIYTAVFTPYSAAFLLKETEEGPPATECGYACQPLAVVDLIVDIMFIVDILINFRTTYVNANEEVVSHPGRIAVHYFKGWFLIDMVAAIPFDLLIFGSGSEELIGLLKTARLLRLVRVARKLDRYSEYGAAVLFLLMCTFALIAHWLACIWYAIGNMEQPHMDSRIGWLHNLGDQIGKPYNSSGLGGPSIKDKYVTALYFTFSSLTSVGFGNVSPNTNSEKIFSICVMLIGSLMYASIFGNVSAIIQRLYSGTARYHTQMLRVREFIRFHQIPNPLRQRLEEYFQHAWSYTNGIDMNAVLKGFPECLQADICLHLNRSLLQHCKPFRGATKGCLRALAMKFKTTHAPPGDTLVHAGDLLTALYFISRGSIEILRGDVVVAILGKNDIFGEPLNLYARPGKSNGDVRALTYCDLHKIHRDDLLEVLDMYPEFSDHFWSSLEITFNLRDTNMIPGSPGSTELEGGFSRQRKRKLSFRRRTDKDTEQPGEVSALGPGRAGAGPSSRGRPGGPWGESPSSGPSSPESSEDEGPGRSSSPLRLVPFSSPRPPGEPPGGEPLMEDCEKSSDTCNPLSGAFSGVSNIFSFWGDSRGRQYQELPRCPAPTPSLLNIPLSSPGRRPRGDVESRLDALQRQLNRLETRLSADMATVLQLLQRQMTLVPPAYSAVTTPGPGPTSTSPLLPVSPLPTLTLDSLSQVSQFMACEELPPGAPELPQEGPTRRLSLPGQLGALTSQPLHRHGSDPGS
In short: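 Kinetic FDSS fluorescence; U2OS + hERG BacMam (~100 virus particles/cell); FluxOR Tl+ flux; ~10 min cpd; AC50 (Hill).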

[8] = S16 Schwann cell PMP22 intronic element firefly luciferase assay (AID 624032); further: nearly all actives have a fitted effect of over 30% in size; further: potency means the concentration at half of the fitted maximal effect
In short: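 Rat S16 Schwann cells stably carrying a PMP22 intronic element-driven Fluc reporter were seeded overnight, then exposed to compounds for 24 h at 37 °C. Luminescence was normalized to PTC124 (positive control) and DMSO (0% activity).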

[9] = Cell Proliferation Assay against the TMD8 Cell Line (AID 651645); settings: TMD8 DLBCL cell line proliferation/viability; at 46.1 µM (top of the series) unless noted;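 further: cells exposed to compound for 48 h before reading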
In short: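 Viability by CellTiter-Glo after 48 h compound exposure of 500 log-phase TMD8 cells per well (RPMI, 5% FBS). Percent activity scaled between DMSO (100%) and 9.2 uM final bortezomib (0%).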

[10] = Cell Proliferation Assay against the HBL1 Cell Line (AID 651646); settings: HBL1 DLBCL cells; at 46.1 µM (top of the series) unless noted;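 further: cells exposed to compound for 48 h before reading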
In short: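 500 log-phase HBL1 cells per well in phenol red-free RPMI with 5% FBS were treated with compounds for 48 h at 37 °C, 5% CO2. Viability was read by CellTiter-Glo luminescence, normalized to DMSO (100%) and 9.2 uM bortezomib final (0%).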

[11] = Cytotoxicity counterscreen for NFkB agonists and antagonists (AID 624476);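 further: cells exposed to compound for 48 hours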
[12] = qHTS Assay for Identification of Small Molecule Agonists for NFkB Signaling Pathway. (AID 624478);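 further: compounds tested together with TNF alpha at its EC50 of 10 pM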
In short: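 ME-180 cervical carcinoma, stable NFkB-RE beta-lactamase reporter; 1000 cells/well, overnight attachment; cpd + TNF alpha 10 pM final, 5 h 37 C; LiveBLAzer 2 h RT; FRET 460/530 nm, ex 405 nm.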

[13] = qHTS Assay for Identification of Small Molecule Antagonists for NFkB Signaling Pathway. (AID 624479; calls by dose curve;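 further: pathway stimulated with TNF alpha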)
[14] = Cell Proliferation Assay against the TMD8 Cell Line (Caspase readout at 16 hrs) (AID 651712)
In short: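 TMD8 cells (500/well) in phenol-red-free RPMI with glutamine, 5% FBS, were exposed to compounds for 16 h at 37 °C. Caspase 3/7 activation was read by Caspase-Glo luminescence; percent activity normalised to DMSO (0%) and 9.2 uM bortezomib final (100%).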

[15] = S16 Schwann cell PMP22 intronic element beta-lactamase assay (AID 624044; calls by dose curve; further: nearly all actives have a fitted effect of over 15% in size)
In short: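 Rat S16 Schwann cells with beta-Lac driven by a PMP22 intronic element, compound-treated 24 h at 37 °C. LiveBLAzer FRET B/G read: 460 nm normalized to potassium clavulanate vs DMSO; 535 nm FRET as viability; concentration-effect curves classified.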

CC(C)(C(=O)O)c1ccc(C(O)CCCN2CCC(C(O)(c3ccccc3)c3ccccc3)CC2)cc1 (stereo not given)
inactive: Potency [1] | Potency [2] | outcome [3] | outcome [4] | outcome [5] | outcome [6]

CC(C)(C)[C@]1(O)CCN2C[C@H]3c4ccccc4CCc4cccc(c43)[C@@H]2C1
inactive: Potency [2] | outcome [3] | outcome [4] | outcome [5]

CNCC(O)c1ccc(O)c(O)c1 (stereo not given)
inactive: Potency [2] | outcome [3] | outcome [5]

CCN(CC)CCCC(C)Nc1c2ccc(Cl)cc2nc2ccc(OC)cc12 (stereo not given)
active: Potency [7] 14.1 µM and 11.2 µM
inactive: Potency [2] | outcome [3] | outcome [4] | outcome [5]

CN(C)CCCN1c2ccccc2CCc2ccccc21
inactive: Potency [1] | Potency [2] | outcome [6]

CNCCCC1c2ccccc2C=Cc2ccccc21
active: Potency [8] 12.3 µM
inactive: Potency [1] | Potency [2] | outcome [3] | outcome [4] | outcome [5] | outcome [6]

O=C1Nc2ccc(Cl)cc2[C@@](C#CC2CC2)(C(F)(F)F)O1
3.1% [at 92.2 µM]: viability (% of control) [9]
inactive: Potency [7]
2.9% [at 92.2 µM]: viability, percent of control [10]

O=C1N=C(O)CN1/N=C/c1ccc(-c2ccc([N+](=O)[O-])cc2)o1
inactive: Potency [7] | Potency [2] | outcome [3] | outcome [4] | outcome [5] | outcome [6]

NC(=O)c1ncn([C@@H]2O[C@H](CO)[C@@H](O)[C@H]2O)c1N
159%: viability, percent of control [10]
128%: viability (% of control) [9]
inactive: Potency [7] | outcome [11] | outcome [12] | outcome [13] | Potency [14]

CNCCC(Oc1ccc(C(F)(F)F)cc1)c1ccccc1 (stereo not given)
inactive: Potency [1] | Potency [15] | Potency [2] | outcome [3] | outcome [4] | outcome [5] | outcome [6]

O=C(O)Cc1sc(-c2ccccc2)nc1-c1ccc(Cl)cc1
inactive: Potency [1]

CC(CN(C)C)CN1c2ccccc2CCc2ccccc21 (stereo not given)
inactive: Potency [2] | outcome [3] | outcome [4] | outcome [5] | outcome [6]
active: Potency [7] 7.08 µM

c1ccc(CN(CC2=NCCN2)c2ccccc2)cc1
inactive: Potency [1] | Potency [8]

CC[C@H]1CN2CCc3cc(OC)c(OC)cc3[C@@H]2C[C@@H]1C[C@H]1NCCc2cc(OC)c(OC)cc21
inactive: Potency [2] | outcome [3] | outcome [4] | outcome [5] | outcome [6]
